For 39 sequences, sensor-assay potency score (higher = more potent) results are on record in the OligoGym collection.
Also: reference of the scale not given here.

The target in the first test is TMEM109. Briefly: pooled miR-30 sensor sort-seq; sequence = guide strand. The conditions noted are these: shRNA.
As to TCCCTCGCACAGATCGACCTAT, the sensor-assay potency score (higher = more potent) was -0.902. Sequence TGTGATTCCACATCAAACCTGA registered a sensor-assay potency score (higher = more potent) of 0.855. As for TTTGGTATGACACTGGCGGTGT, the sensor-assay potency score (higher = more potent) turned out to be 0.696. TCGCACAGATCGACCTATCTGG yielded a sensor-assay potency score (higher = more potent) of -0.204. On the same count and under the same terms, to TTTGAACACATGCTTTCCCCAT belongs -0.568; to TCTGGGTCAAGACATCAACTGG, -1.37; to TTGAACACATGCTTTCCCCATG, -0.916. The same measure, in the same setting: to TGGGTCAAGACATCAACTGGGG belongs -0.224. Same read-out and setting: to TATTCTTCACATCATGTGCCAA belongs -0.456; to TTTCTCTGTTTCTCTTGGCTAG, -0.388. Turning to TTTAAAACCAACCAAGCACTGA, the sensor-assay potency score (higher = more potent) is -0.265. On the same count and under the same terms, to TTCCACATCAAACCTGAACAGT belongs -0.603.

The next test deals with TMEM110. Described as above. The conditions noted are these: shRNA.
Consider TTTTTAAGTCACAGTAGTCTGG, for which the sensor-assay potency score (higher = more potent) is -0.583.

The sequence TTTTAAGTCACAGTAGTCTGGG came in with a sensor-assay potency score (higher = more potent) of 0.293. Same read-out and setting: to TTCTTCTAGCTTAGCTTTCGTC belongs -0.864; to TTCTAGCTTAGCTTTCGTCTTC, -0.0536; to TTTAAGTCACAGTAGTCTGGGG, 0.109. TTAAGTCACAGTAGTCTGGGGG registered a sensor-assay potency score (higher = more potent) of -0.231. TTAGCTTTCGTCTTCCCCTTTC gave a sensor-assay potency score (higher = more potent) of -0.779. On the same count and under the same terms, to TTTGTAGTGCAACTGAATGGGG belongs -0.728; to TTGTAGTGCAACTGAATGGGGA, -0.276. Regarding TTCAGTGAGATCTGCTAGGTAT, the sensor-assay potency score (higher = more potent) came to 0.113. Take TTGGAAGTGTCTAAAAACCATA: the sensor-assay potency score (higher = more potent) is -1.5. The same measure, in the same setting: the result for TAAGTCACAGTAGTCTGGGGGC reads 0.0391.

A further test has as its target TMEM117. The test is described as above. To be noted: shRNA.
As to TACATCAACATCTCCCATGAAA, the sensor-assay potency score (higher = more potent) was -1.02. Same read-out and setting: the result for TTGAACATCAGATACATGGGTC reads 0.48; that for TTTCACTGTATATATCTTCTGC, -0.0324; that for ATTTACATCAACATCTCCCATG, -0.907. As for TATTACTGAATTTTGCATCTGT, the sensor-assay potency score (higher = more potent) stood at 1.08.

TTGTCTTGATTCTCCATGCGTG showed a sensor-assay potency score (higher = more potent) of -0.601. On the same count and under the same terms, the result for TTAATCGGAGCAACTGACCAAA reads -0.0675. On the same count and under the same terms, the result for TAGTAGATTCGTTCAACTGTGA reads 0.105; that for TTTGTCTTGATTCTCCATGCGT, -0.0154; that for TTGAAGTCAGACCTGATGCAAA, -0.838.

As to TTAGTGTGATTGGACCTCCATT, the sensor-assay potency score (higher = more potent) was -1.69. The same measure, in the same setting: the result for TATCAGTGACCATCCAAGCTGT reads -0.461.

A further test deals with TMEM130. Described as above. To be noted: shRNA.
On to TATGTGTACAACCTTTAGTTAT, for which the sensor-assay potency score (higher = more potent) is -1.54. In turn, TTGCCAGTAAGCACCAGCGGGG had a sensor-assay potency score (higher = more potent) of -1.3. Same read-out and setting: the result for TTCAAGGTCACGGTCATCTTTT reads -0.705.
